About 8,600 (12%) of roughly 69,000 compounds showed an effect of 50% or more. Only a selection was taken, and strong results are over-represented in it overall.
System: Plasmodium berghei
Assay: Screen against P. berghei liver stage (PbLuc), transformed with Luciferase, at 10uM
Format: functional, HepG2
Conditions: tested at 10 uM

Row | SMILES | INHIBITION
1 | O=S(=O)(NCC1OCCc2cn(Cc3ccccn3)nc21)C1CC1 (configuration not stated) | 10.7%
2 | O=C1Nc2ccccc2CC12CCN(CCO)C2 (configuration not stated) | -36.2%
3 | COCCN1CCC2(CCCN(Cc3ccoc3)C2)C1=O (configuration not stated) | 8.74%
4 | O=C(CN1C(=O)c2ccccc2CS1(=O)=O)c1ccc(Cl)cc1 | 55.4%
5 | COC(=O)CCCNC(=O)N1CCc2c(F)ccc(F)c2C1 | 28.7%
6 | COc1cccc([C@H]2CN(C(C)=O)[C@@H]3CCN(Cc4ccsc4)C[C@H]23)c1 | 63.4%
7 | CCN1CCc2c(cccc2NC(=O)N(C)C2CCSC2)C1 (configuration not stated) | 50.8%
8 | Cc1cc(C(=O)NC(C)Cc2ccccc2Cl)n(C)n1 (configuration not stated) | -39.3%
9 | COc1ccc(OC)c(C(O)CN2CCN(C3CCCC3)CC2)c1 (configuration not stated) | -113%
10 | Cc1ccc(C(=O)N2CCC3(CC2)CC(N2CCCC2)C3)cc1 | 39.9%
11 | CC(C)c1sc(Br)nc1C(=O)NCc1ccncc1 | 45.3%
12 | CN(C)C(=O)N[C@@H]1CN(Cc2ccc3c(c2)OCO3)[C@@H]2CCCO[C@@H]21 | -15.5%
13 | CCN(CC)C(CNC(=O)c1ccnc(N(C)C)c1)c1ccsc1 (configuration not stated) | 13.3%
14 | CS(=O)(=O)NCc1cc(=O)n2c(n1)CN(Cc1ccco1)CCC2 | 52.3%
15 | CC(C)N(C)Cc1cc(=O)n2c(n1)CN(C(=O)c1cnccn1)CCC2 | 33.5%
16 | Cc1cccc(C(=O)N2CCCC(c3noc(C)n3)C2)n1 (configuration not stated) | 4.71%
17 | O=C(CCOc1ccccc1)N1CCCC(n2cncn2)C1 (configuration not stated) | -13.255%
18 | COc1ccc(CNCCc2cccc(C(N)=O)c2)cc1C | 11.8%
19 | Cc1cnn(CC2CCCN2C(=O)c2ccc3[nH]c(=O)[nH]c3c2)c1 (configuration not stated) | 17.5%
20 | CN(C)CC(=O)NC1CC(=O)N(CCc2ccccc2)C1 (configuration not stated) | 11.2%
21 | CSCc1ccc(N2CCC(C(O)CC(C)C)CC2)nc1 (configuration not stated) | 67.4%
22 | Cn1ccc(C(=O)NCCOc2ccc(C(C)(C)C)cc2)cc1=O | 20.3%
23 | CCc1nnc(CNC(=O)CCCN2CCCCC2)s1 | 25.1%
24 | CCc1ccc(CN2CCN(CCOC)[C@@H]3CS(=O)(=O)C[C@@H]32)cc1 | 39.4%

Row | SMILES | INHIBITION
25 | Cn1cc(C[C@H]2[C@H](O)CCN2CC2CC2)cn1 | 18.8%
26 | COc1cc(NCc2ncc[nH]2)ccc1Br | 74.4%
27 | CCOC(=O)CNC(=O)c1cccnc1Sc1cc(OC)ccc1OC | 3.58%
28 | CS(=O)(=O)N[C@@H]1CCO[C@]2(CCN(C(=O)c3cscn3)C2)C1 | 35.7%
29 | COc1cc(F)cc(NC(=O)NCc2cccc(N(C)C)n2)c1 | 55.3%
30 | CC1CN(C(=O)c2cccc(OCc3cscn3)c2)CCO1 (configuration not stated) | 39.75%
31 | CN(C)CC1CN(Cc2coc(-c3cccs3)n2)CCO1 (configuration not stated) | 32.8%
32 | Cc1ccc(-c2noc(CN3CCOC(Cn4cccn4)C3)n2)cc1 (configuration not stated) | 48.6%
33 | O=C(CCn1ccnc1)N1C[C@@H](O)[C@H](Oc2cccc(F)c2)C1 | -31%
34 | Cc1cc(Br)cnc1N(C)CC1CCOC1 (configuration not stated) | 23.6%
35 | COCC(C)(C#N)NC(=O)COc1ccccc1Br (configuration not stated) | -3.81%
36 | Cc1nc(COC[C@@H]2CC[C@H]3[C@H](CCN3c3ccccn3)O2)cs1 | -106%
37 | O=S(=O)(c1ccccc1)N1CCN(Cc2ccc(F)cc2Br)CC1 | 33.1%
38 | c1ccc(N2CCCC3(CCN(Cc4nccs4)C3)C2)nc1 (configuration not stated) | 29.1%
39 | CCC1CN(CCCNS(C)(=O)=O)c2ccccc2O1 (configuration not stated) | 50.1%
40 | CNC(=O)CCS(=O)(=O)Cc1cc(Cl)c2c(c1)OCCO2 | 15.3%
41 | Cc1nnc(NC(=O)CN2CCc3c(nc(C(C)C)n3C)C2)s1 | 17.3%
42 | CNS(=O)(=O)c1ccc(CNC(=O)NCC2CCOC2)cc1 (configuration not stated) | 21.9%
43 | c1ccc2oc(CCCN3CCCC3Cn3cncn3)nc2c1 (configuration not stated) | 30.8%
44 | CN(Cc1ccco1)Cc1cnc2n1CCN(c1ncccn1)CC2 | 2.4%
45 | CS(=O)(=O)c1cccc(C(=O)NCC2Cc3ccccc3O2)c1 (configuration not stated) | 9.06%
46 | CCOCc1cc(CNC2CCCc3c2cnn3CC)ccc1OC (configuration not stated) | 33.8%
47 | CC(C)(C)C(O)CN1CCN(C(=O)c2ccc3c(c2)COC3)CC1 (configuration not stated) | 31.8%
48 | CCCS(=O)(=O)N1CCC(NC(=O)c2ccc(C)s2)CC1 | -19.3%

Row | SMILES | INHIBITION
49 | Cc1ncccc1C(=O)N1CCC2(CCc3ccccc3C(=O)N2)C1 (configuration not stated) | 13.79%
50 | Cc1nc(C)n(CC2CCCCN2CC(=O)NC(C2CC2)C2CC2)n1 (configuration not stated) | -24.2%
51 | Clc1ccc2[nH]c3c(c2c1)CCCC3c1nn[nH]n1 (configuration not stated) | 30.2%
52 | NC(=O)c1nc(COc2ccc3c(c2)OCO3)no1 | -83.7%
53 | CCSc1ncc(Cl)c(C(=O)NC(CCSC)C(=O)O)n1 (configuration not stated) | 15.9%
54 | O=C(C1CCCCC1)N1CCN(Cc2nc(-c3ccco3)no2)CC1 | 23.7%
55 | Cc1ccc(NC2CCCN(CCc3ccccc3)C2)nn1 (configuration not stated) | -28%
56 | CNC(=O)c1cc2c(nc1N(C)C)CCN(c1ncc(C)cn1)CC2 | 57.5%
57 | Cn1cnc2c1C(COCC1CCOCC1)CN(C(=O)c1ccco1)C2 (configuration not stated) | 64.9%
58 | CC(c1nnc(-c2cccs2)o1)N1CCc2cncnc2C1 (configuration not stated) | -18.5%
59 | O=C(CNc1ccc(OC2CCOC2)cc1)NCc1ccco1 (configuration not stated) | -12.1%
60 | N#Cc1ccc(N2CCCC3(CCN(c4cccnc4)CC3)C2)cc1 | 85.6%
61 | COCCNc1ccc(CNC(=O)Nc2cn[nH]c2)cc1 | 6.14%
62 | Cc1sc2nc(CCN)nc(N(C)CCCC3CCCO3)c2c1C (configuration not stated) | 43.2%
63 | Cc1noc(C)c1CN1CCc2ncnc(-c3ccc(F)cc3)c2CC1 | 67.5%
64 | Cc1ccoc1C(=O)NC1CCN(Cc2cccc3c2OCCO3)CC1 | 52.1%
65 | CC(C)C(=O)N1CCC2(CC1)COCCN2Cc1ccc(F)cc1 | 63.7%
66 | Cc1noc(CN2CCOC(CN(C)C)C2)n1 (configuration not stated) | 31.9%
67 | COCC1CN(C(=O)Cc2ccccn2)Cc2ncnn2C1 (configuration not stated) | 64.9%
68 | Cc1cc(N2CCCC3(CN(C)C(=O)O3)C2)c2cc3c(cc2n1)OCO3 (configuration not stated) | 28.6%
69 | O=C(NCCOc1ccc2c(c1)OCO2)N1CCCC(CO)C1 (configuration not stated) | -27.8%
70 | c1ccc2c(c1)COC1(CCCCC1)N2 | -30%
71 | CN(C)S(=O)(=O)c1ccc(-c2nc(C#N)c(NC(C)(C)C)o2)o1 | 16%
72 | Cc1nc(CC(=O)NS(=O)(=O)c2cccc3cnccc23)cs1 | 6.33%
